PubChem BioAssay (NCI)
The panel holds about 83,000 compounds, 20% with a hit somewhere; the sample as a whole holds those more often.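 Cells were grown in 96-well plates and exposed to the test compound at a single concentration for 48 hours; results are reported as percent growth, with values below 10 considered active.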 Unmarked numbers belong to inactive results. Active and inactive are the calls of the source.

Experiments:
Assay in all cases: NCI-60 one-dose screen, 48 h (100 = growth as untreated, 0 = no growth, -100 = all killed)
Conditions in all cases: 10 µM unless noted
HCT-15 colon = system: HCT-15 colon
HT29 colon = system: HT29 colon
SNB-75 CNS = system: SNB-75 CNS
SNB-19 CNS = system: SNB-19 CNS
U251 CNS = system: U251 CNS
PC-3 prostate = system: PC-3 prostate
SK-MEL-5 melanoma = system: SK-MEL-5 melanoma
UACC-62 melanoma = system: UACC-62 melanoma
LOX IMVI melanoma = system: LOX IMVI melanoma
SK-MEL-28 melanoma = system: SK-MEL-28 melanoma
SK-MEL-2 melanoma = system: SK-MEL-2 melanoma
EKVX NSCLC = system: EKVX NSCLC
SN12C renal = system: SN12C renal
UO-31 renal = system: UO-31 renal
TK-10 renal = system: TK-10 renal
ACHN renal = system: ACHN renal
A498 renal = system: A498 renal
CCRF-CEM leukemia = system: CCRF-CEM leukemia
MOLT-4 leukemia = system: MOLT-4 leukemia
CAKI-1 renal = system: CAKI-1 renal

Row | Structure (SMILES) | growth (HCT-15 colon) | growth (HT29 colon) | growth (SNB-75 CNS) | growth (SNB-19 CNS) | growth (U251 CNS) | growth (PC-3 prostate) | growth (SK-MEL-5 melanoma) | growth (UACC-62 melanoma) | growth (LOX IMVI melanoma) | growth (SK-MEL-28 melanoma) | growth (SK-MEL-2 melanoma) | growth (EKVX NSCLC) | growth (SN12C renal) | growth (UO-31 renal) | growth (TK-10 renal) | growth (ACHN renal) | growth (A498 renal) | growth (CCRF-CEM leukemia) | growth (MOLT-4 leukemia) | growth (CAKI-1 renal)
1 | COc1ccc(-c2c(-c3ccccc3)noc2N)cc1OC | 100% | 101% | 101% | 109% | 98% | 98.8% | 97.3% | 95% | 105% | 112% | 98.5% | 99.7% | 105% | 91.5% | 111% | 133% | 123% | 98.1% | 99.3% | –
2 | COc1ccc2nc(N=Nc3c(O)ccc4ccccc34)sc2c1 | 31.4% | 28.2% | 49.4% | 31.8% | 23.1% | 49.1% | 4.14% (active) | 7.36% (active) | 12.8% | 35.5% | 59.3% | 17.8% | 50.4% | 20.7% | 69.1% | 17.2% | 79% | – | 19.9% | –
3 | COc1ccc(Nc2nc(N)nc3c2CCc2occc2-3)cc1 | 92% | 87% | 95% | 99.4% | 103% | 90.4% | 94.6% | 93.9% | 93.1% | 106% | 106% | 84.1% | 99.5% | 83.7% | 121% | 104% | 98.2% | – | 94.3% | –
4 | O=C(Nc1ccc(Nc2ncccn2)cc1)NC1C=c2ccccc2=CC1 (centres undefined) | 102% | 103% | 91.8% | 103% | 99% | 108% | 99.7% | 92.9% | 108% | 107% | 102% | 106% | 92.5% | 80.5% | 112% | 105% | 96.9% | – | 87.5% | –
5 | CCCCCCC/C=C/[C@H]1O[C@]2(O)C(=O)C=C3C[C@@H](O[C@@H]4O[C@H](CO)[C@@H](O)C(O)[C@@H]4O)C[C@@H]3[C@H]2C=C1C (some centres undefined) | -25% (active) | -12.2% (active) | 48.4% | 13% | -60.5% (active) | -26.8% (active) | 6.77% (active) | -52.4% (active) | -76.1% (active) | -26% (active) | -28.5% (active) | 72.4% | 1.69% (active) | -88.1% (active) | 4.93% (active) | -4.43% (active) | 71.2% | 9.27% (active) | -6.66% (active) | –
6 | COc1ccc(-c2cnc(N)nc2-c2ccc(OC)cc2O)cc1 | 101% | 85.6% | 91.5% | 99.6% | 92.2% | 92% | 104% | 93.4% | 86.1% | 104% | 112% | 96.8% | 98.5% | 70.2% | 99.1% | 87.9% | 99.8% | – | 77.2% | –
7 | C=CCn1c(SCC(=O)Nc2ccc(C(=O)/C=C/c3cc(OC)c(OC)c(OC)c3)cc2)nnc1-c1cc(OC)c(OC)c(OC)c1 | 0.237% (active) | -34.8% (active) | 37.2% | 40.6% | 2.63% (active) | 49.9% | 31.7% | 33.7% | 5.43% (active) | 66.9% | 80.9% | 51.8% | 33.8% | 42% | 87.3% | 37.8% | 55.8% | 1.85% (active) | 12.3% | –
8 | CC1=CC[C@@H]2CC[C@]3(C)[C@H](CC[C@@H]4[C@@]5(C)CCCNC(C)(C)[C@@H]5CC[C@]43C)[C@H]2[C@@H]1C | -57.8% (active) | -55.2% (active) | 76.5% | 18.1% | -90.8% (active) | 27.7% | 89.9% | 92.4% | -100% (active) | 63.7% | 94.6% | 84.5% | 48.3% | 55.7% | 80.5% | 8.91% (active) | 60.2% | – | -8.43% (active) | –
9 | CC1NC(=S)NC(=O)/C1=C/c1cc(=O)oc2c1ccc1ccccc12 (centres undefined) | 103% | 87.7% | 73.3% | 103% | 94.9% | 72.8% | 97.1% | 99.1% | 89.2% | 115% | 91% | 88.7% | 95.6% | 73.6% | 123% | 95.6% | 101% | 81% | 88.6% | –
10 | Fc1ccc2nc3c(cc2c1)CSc1nnc(-c2ccc[nH]c2=S)n1N3 | 104% | 108% | 75.8% | 98.1% | 107% | 91.5% | 96.4% | 91.7% | 96.1% | 102% | 98.3% | 94.2% | 98.2% | 82% | 110% | 94% | 92.1% | 98.9% | 101% | –
11 | N/C(=N\N=C\c1cc2ccccc2[nH]1)N/N=C/c1cc2ccccc2[nH]1 | 93.5% | 95.7% | 85.9% | 97.6% | 101% | 89.3% | 84.9% | 99.2% | 98.4% | 103% | 100% | 79.7% | 89.9% | 74.1% | 116% | 109% | – | 84.4% | 84.6% | –
12 | COc1c(Cl)cc(Cl)c2ccc(C=C3C(=O)NC(=S)NC3=O)nc12 | 103% | 109% | 95% | 99.2% | 105% | 105% | 101% | 105% | 101% | 103% | 105% | – | 100% | 93.2% | 107% | 101% | 93.8% | 105% | 105% | 91.7%
13 | Cc1cc2nc(-c3ccccc3)c(-c3ccccc3)nc2cc1C | 98.1% | 116% | 114% | 104% | 105% | 106% | 92.4% | 85.5% | 100% | 105% | 107% | 89.2% | 92.8% | 113% | 125% | 114% | – | 99.4% | 89% | –
14 | CC(=O)OCCCCCNc1ccccc1 | 107% | 99.2% | 103% | 107% | 100% | 100% | 106% | 106% | 100% | 106% | 102% | 104% | 103% | 88.1% | 107% | 101% | – | 103% | 91.3% | –
15 | CC(C)Cc1ccc(C(C)C(=O)NCc2c[nH]c3ccc(Cl)cc23)cc1 (centres undefined) | 91.2% | 111% | 102% | 96.2% | 91.8% | 66.2% | 85.4% | 66.6% | 96% | 94.6% | 92% | 85.9% | 94% | 65.4% | 107% | 86.6% | – | 73.8% | 65.6% | –
16 | O=S(=O)(NCCCNc1nccc(-c2c(-c3ccccc3)nc3occn23)n1)c1ccc(Cl)cc1 | 79.8% | 47.5% | 95.6% | 97.8% | 86.6% | 72.1% | 70.3% | 68.8% | 72.7% | 90% | 88.3% | 89.1% | 68.2% | 44.4% | 102% | 58.3% | 83.1% | 75.5% | 68.1% | –
17 | O=C1Nc2ccccc2/C1=N/c1nc(-c2ccc(Cl)cc2)cs1 | 71.2% | 46.3% | 90.8% | 75.1% | 53.8% | 35.2% | 76.7% | 61% | 68.9% | 84.4% | 88.2% | 60.2% | 79.1% | 52.2% | 87.9% | 80.2% | 51% | 41% | 25% | –
